Test results from PubChem BioAssay (NCATS).
Records with an inconclusive call do not appear. The source made the active and inactive calls. Calls follow the shape of the dose curve; as a rule, active = well fitted inhibition curve with a large enough effect; inconclusive = small, poorly fitted or top-dose-only effect; inactive = flat fitted curve, though single readings scatter.

test system: HaCat; test: Cytotoxic Profiling of Annotated Libraries Using Quantitative High-Throughput Screening (AID 1296008); settings: Five cell lines viability, CellTiter-Glo ATP luminescence, 48-72 h; max response: hits give low values; also: nearly all actives have a fitted effect of over 60% in size
Method in brief: (§1)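 Cells exposed to compounds for 48 or 72 hr at 37 degrees Celsius. Viability read as ATP-coupled luminescence with CellTiter-Glo after 10 min at room temperature.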
% is scaled to controls: 0 for no effect and ±100 for the full control effect; potency is read from the fitted curve at half-maximal effect.

Structure (SMILES) | outcome | max response | Potency
CCN1CCc2nc(N)oc2CC1 | inactive |  | 
CCn1cc(C(=O)O)c(=O)c2cc3c(cc21)OCO3 |  | -9.91% (inactive) | 
COC(=O)[C@@H](N)Cc1ccc(O)c(O)c1 |  | 3.62% (inactive) | 
CCOC(=O)c1cnc2c(cnn2CC)c1NN=C(C)C |  | -11.8% (inactive) | 
Cc1scc2c1N(C(=O)CN1CCN(C)CC1)c1ccccc1NC2=O | inactive |  | 
CC(C)(C)NCC(O)c1cc(O)cc(O)c1 (centres undefined) |  | 4.23% (inactive) | 
CC1=C(C)C(=O)C(CCCCC#CCCCC#CCO)=C(C)C1=O |  | -15.6% (inactive) | 
NC(=O)c1cn(Cc2c(F)cccc2F)nn1 |  | 0.796% (inactive) | 
CC(=O)OC(C)C[N+](C)(C)C (centres undefined) | inactive |  | 
NC(Cc1ccc(Cl)cc1)C(=O)O (centres undefined) | inactive |  | 
FC(F)(F)c1ccccc1-n1ccnc1 | inactive |  | 
CCCCNc1ccc(C(=O)OCCN(C)C)cc1 |  | -3.56% (inactive) | 
O=C(O)CCCCCCCC(=O)O |  | 2.4% (inactive) | 
Nc1ncn([C@@H]2O[C@H](CO)[C@@H](O)[C@H]2O)c(=O)n1 |  | -18.5% (inactive) | 
CCN(CC)CCNC(=O)c1cc(S(C)(=O)=O)ccc1OC |  | -0.825% (inactive) | 
O=C(O)CN(CCOCCOCCN(CC(=O)O)CC(=O)O)CC(=O)O |  | 4.17% (inactive) | 

Structure (SMILES) | outcome | max response | Potency
CC(=O)[C@]1(O)Cc2c(O)c3c(c(O)c2[C@@H](O[C@H]2C[C@H](N)[C@H](O)[C@H](C)O2)C1)C(=O)c1ccccc1C3=O |  |  | 59.6 nM (active)
CCN1CCC[C@H]1CNC(=O)c1c(O)c(Cl)cc(Cl)c1OC | inactive |  | 
CCCN(CCC)C(=O)C(CCC(=O)O)NC(=O)c1ccccc1 (centres undefined) |  | 4.34% (inactive) | 
CN1C[C@H](C(=O)N[C@]2(C)O[C@@]3(O)[C@@H]4CCCN4C(=O)[C@H](Cc4ccccc4)N3C2=O)C[C@@H]2c3cccc4[nH]cc(c34)C[C@H]21 |  | -5.88% (inactive) | 
C[n+]1cc2c3c(ccc2c2ccc4cc5c(cc4c21)OCO5)OCO3 |  |  | 2590 nM (active)
NC(N)=NC(=O)Cc1c(Cl)cccc1Cl |  | -14.8% (inactive) | 
O=C(O)CN(CCN(CC(=O)O)CC(=O)O)CCN(CC(=O)O)CC(=O)O |  | -15.5% (inactive) | 
CN=C(NC#N)NCCSCc1nc[nH]c1C | inactive |  | 
NC/C=C/C(=O)O | inactive |  | 
Cc1ccc(/C(=C\CN2CCCC2)c2ccccn2)cc1 |  | -3.07% (inactive) | 
CCCN(CCC)CCc1cccc2c1CC(=O)N2 |  | -2.54% (inactive) | 
NC(=O)c1ncn([C@@H]2O[C@H](CO)[C@@H](O)[C@H]2O)c1O | inactive |  | 
CC(C)[N+](C)(CCOC(=O)C1c2ccccc2Oc2ccccc21)C(C)C |  | -8.6% (inactive) | 
CCN(CC)CC(=O)Nc1c(C)cccc1C |  | -2.67% (inactive) | 
NCCCNCCSP(=O)(O)O | inactive |  | 
c1ccc2c(c1)CCCC2C1=NCCN1 (centres undefined) | inactive |  | 

test system: KB-3-1; test: as above; settings: Five cell lines viability, CellTiter-Glo ATP luminescence, 48-72 h; max response: hits give low values
Method in brief: as §1

Structure (SMILES) | max response
CCc1c(C)[nH]c2c1C(=O)C(CN1CCOCC1)CC2 (centres undefined) | -8.21% (inactive)
COC(=O)[C@@H](N)Cc1ccc(O)c(O)c1 | -3.59% (inactive)
CC1=C(C)C(=O)C(CCCCC#CCCCC#CCO)=C(C)C1=O | -7.44% (inactive)
C[N+](C)(C)CCOC(N)=O | 27.4% (inactive)
O=C(O)CCCCCCCC(=O)O | -3.68% (inactive)
CCN(CC)CCNC(=O)c1cc(S(C)(=O)=O)ccc1OC | 6.27% (inactive)
C[n+]1cc2c3c(ccc2c2ccc4cc5c(cc4c21)OCO5)OCO3 | -95.7% (inactive)
NC(N)=NC(=O)Cc1c(Cl)cccc1Cl | 6.63% (inactive)
O=C(O)CN(CCN(CC(=O)O)CC(=O)O)CCN(CC(=O)O)CC(=O)O | 28.9% (inactive)
CC(C)[N+](C)(CCOC(=O)C1c2ccccc2Oc2ccccc21)C(C)C | -0.425% (inactive)
O=C(O)CP(=O)(O)O | 0.355% (inactive)
CCN(CC)CC(=O)Nc1c(C)cccc1C | -0.324% (inactive)
Brc1c(NC2=NCCN2)ccc2nccnc12 | -13.6% (inactive)

test system: NIH3T3; test: as above; settings: Five cell lines viability, CellTiter-Glo ATP luminescence, 48-72 h; max response: hits give low values
Method in brief: as §1

Structure (SMILES) | max response | outcome | Potency
CCN1CCc2nc(N)oc2CC1 | -2.66% (inactive) |  | 
CCn1cc(C(=O)O)c(=O)c2cc3c(cc21)OCO3 | -23.3% (inactive) |  | 
CCc1c(C)[nH]c2c1C(=O)C(CN1CCOCC1)CC2 (centres undefined) |  | inactive | 
COC(=O)[C@@H](N)Cc1ccc(O)c(O)c1 | -6.82% (inactive) |  | 
CCOC(=O)c1cnc2c(cnn2CC)c1NN=C(C)C | -3.28% (inactive) |  | 
Cc1scc2c1N(C(=O)CN1CCN(C)CC1)c1ccccc1NC2=O | -7.24% (inactive) |  | 
CC(C)(C)NCC(O)c1cc(O)cc(O)c1 (centres undefined) | 3.49% (inactive) |  | 
CC1=C(C)C(=O)C(CCCCC#CCCCC#CCO)=C(C)C1=O | -8.8% (inactive) |  | 
C[N+](C)(C)CCOC(N)=O | -0.0921% (inactive) |  | 
NC(=O)c1cn(Cc2c(F)cccc2F)nn1 | -0.364% (inactive) |  | 
CC(=O)OC(C)C[N+](C)(C)C (centres undefined) | 2.06% (inactive) |  | 
NC(Cc1ccc(Cl)cc1)C(=O)O (centres undefined) | 4.7% (inactive) |  | 
FC(F)(F)c1ccccc1-n1ccnc1 | -5.68% (inactive) |  | 
CCCCNc1ccc(C(=O)OCCN(C)C)cc1 |  | inactive | 
O=C(O)CCCCCCCC(=O)O |  | inactive | 
Nc1ncn([C@@H]2O[C@H](CO)[C@@H](O)[C@H]2O)c(=O)n1 | -10.9% (inactive) |  | 
CCN(CC)CCNC(=O)c1cc(S(C)(=O)=O)ccc1OC | -1.98% (inactive) |  | 

Structure (SMILES) | max response | outcome | Potency
O=C(O)CN(CCOCCOCCN(CC(=O)O)CC(=O)O)CC(=O)O | -0.882% (inactive) |  | 
CC(=O)[C@]1(O)Cc2c(O)c3c(c(O)c2[C@@H](O[C@H]2C[C@H](N)[C@H](O)[C@H](C)O2)C1)C(=O)c1ccccc1C3=O |  |  | 84.1 nM (active)
CCN1CCC[C@H]1CNC(=O)c1c(O)c(Cl)cc(Cl)c1OC | 1.49% (inactive) |  | 
CCCN(CCC)C(=O)C(CCC(=O)O)NC(=O)c1ccccc1 (centres undefined) | -2.14% (inactive) |  | 
C[n+]1cc2c3c(ccc2c2ccc4cc5c(cc4c21)OCO5)OCO3 |  |  | 4610 nM (active)
NC(N)=NC(=O)Cc1c(Cl)cccc1Cl | 3.43% (inactive) |  | 
CN=C(NC#N)NCCSCc1nc[nH]c1C | -0.832% (inactive) |  | 
NC/C=C/C(=O)O | -7.89% (inactive) |  | 
Cc1ccc(/C(=C\CN2CCCC2)c2ccccn2)cc1 | 1.95% (inactive) |  | 
CCCN(CCC)CCc1cccc2c1CC(=O)N2 | -15.5% (inactive) |  | 
NC(=O)c1ncn([C@@H]2O[C@H](CO)[C@@H](O)[C@H]2O)c1O | -1.25% (inactive) |  | 
CC(C)[N+](C)(CCOC(=O)C1c2ccccc2Oc2ccccc21)C(C)C |  | inactive | 
O=C(O)CP(=O)(O)O |  | inactive | 
CCN(CC)CC(=O)Nc1c(C)cccc1C |  | inactive | 
NCCCNCCSP(=O)(O)O |  | inactive | 
Brc1c(NC2=NCCN2)ccc2nccnc12 | -5.35% (inactive) |  | 
c1ccc2c(c1)CCCC2C1=NCCN1 (centres undefined) |  | inactive | 
